Experimental data published in PubChem BioAssay.
Active and inactive are the calls of the source. Unless noted, how the calls were made is not given here.

Experiments:
[1] = anti-His antibody binders, primary screen, artefact control for SMM control protein annotation, biochemical, small-molecule microarray, 635 nm fluorescence (AID 1128); conditions: anti-His Alexa647 antibody binding, higher = more signal;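 further: score merges feature fluorescence with signal-to-noise for each printed compound spot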
[2] = test system: Human papillomavirus type 1a E7 protein (residues 1-88); test: HPV1a E7 small-molecule binders, primary screen, biochemical, small-molecule microarray, residues 1-88, 635 nm (AID 1129); conditions: small-molecule microarray binding, fluorescence 635 nm; higher = more signal
[3] = biological target: Focal adhesion kinase 1 (Homo sapiens) (UniProt Q05397); test: small-molecule microarray binders of FAK, primary screen, biochemical, 635/667 nm fluorescence, BSA, DTT (AID 1130); conditions: PTK2 binding, 635 nm fluorescence, higher = more signal;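 further: composite of spot emission at 667 nm and signal to noise over triplicate slides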
Sequence of Focal adhesion kinase 1 (Homo sapiens) (Q05397 whole entry, looked up): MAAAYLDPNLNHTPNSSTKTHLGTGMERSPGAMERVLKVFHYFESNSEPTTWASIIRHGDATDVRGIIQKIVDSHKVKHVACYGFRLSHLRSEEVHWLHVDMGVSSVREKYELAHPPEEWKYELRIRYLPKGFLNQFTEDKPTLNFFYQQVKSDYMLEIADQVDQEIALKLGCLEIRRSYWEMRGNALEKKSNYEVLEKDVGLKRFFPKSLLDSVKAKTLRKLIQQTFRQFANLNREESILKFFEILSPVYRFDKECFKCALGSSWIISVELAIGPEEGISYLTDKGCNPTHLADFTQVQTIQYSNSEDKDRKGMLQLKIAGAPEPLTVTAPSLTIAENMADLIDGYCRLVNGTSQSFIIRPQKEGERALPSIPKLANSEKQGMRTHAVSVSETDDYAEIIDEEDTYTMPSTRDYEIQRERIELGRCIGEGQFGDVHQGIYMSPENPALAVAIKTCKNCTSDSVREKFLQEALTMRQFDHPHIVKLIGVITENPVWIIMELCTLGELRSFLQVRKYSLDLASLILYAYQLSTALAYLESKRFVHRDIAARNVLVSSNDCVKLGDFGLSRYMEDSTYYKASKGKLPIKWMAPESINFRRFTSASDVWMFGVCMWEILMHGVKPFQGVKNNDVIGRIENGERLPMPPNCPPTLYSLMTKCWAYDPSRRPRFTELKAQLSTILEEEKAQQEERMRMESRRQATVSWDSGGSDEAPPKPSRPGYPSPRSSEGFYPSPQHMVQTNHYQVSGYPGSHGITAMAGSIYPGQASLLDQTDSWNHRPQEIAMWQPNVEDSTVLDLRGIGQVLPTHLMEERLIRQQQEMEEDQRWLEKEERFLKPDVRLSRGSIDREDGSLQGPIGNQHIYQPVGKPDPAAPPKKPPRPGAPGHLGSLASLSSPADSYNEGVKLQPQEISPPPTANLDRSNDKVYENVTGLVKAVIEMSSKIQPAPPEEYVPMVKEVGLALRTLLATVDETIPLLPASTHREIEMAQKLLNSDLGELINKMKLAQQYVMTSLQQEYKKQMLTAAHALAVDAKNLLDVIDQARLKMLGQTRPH

[4] = test system: Fibrinogen (Alexa647-labelled); test: fibrinogen binders on compound microarrays, profiling panel, artefact control for SMM control-protein annotation, biochemical, small-molecule microarray, 635/667 nm fluorescence (AID 1131); conditions: fibrinogen-A647 binding fluorescence, higher = more signal;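 further: z-score merges 667 nm fluorescence with per-spot signal-to-noise over triplicate slides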
[5] = biological target: Follistatin (Homo sapiens) (UniProt P19883); test: follistatin binders on small-molecule microarrays, primary screen, biochemical, small-molecule microarray, 635/667 nm fluorescence (AID 1132); conditions: FST binding, 635 nm fluorescence, higher = more signal
Sequence of Follistatin (Homo sapiens) (P19883 whole entry, looked up): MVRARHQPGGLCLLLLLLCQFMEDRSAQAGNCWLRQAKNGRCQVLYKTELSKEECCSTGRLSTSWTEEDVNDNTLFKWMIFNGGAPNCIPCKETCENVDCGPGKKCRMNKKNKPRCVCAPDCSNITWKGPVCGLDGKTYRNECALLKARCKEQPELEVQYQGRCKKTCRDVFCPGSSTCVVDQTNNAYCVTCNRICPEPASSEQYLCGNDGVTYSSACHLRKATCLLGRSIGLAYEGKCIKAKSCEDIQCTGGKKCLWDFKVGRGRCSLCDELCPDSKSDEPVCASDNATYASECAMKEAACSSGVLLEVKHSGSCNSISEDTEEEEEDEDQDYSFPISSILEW

[6] = biological target: Fibroblast growth factor 2 (Homo sapiens) (UniProt P09038); test: FGF2 binders on small-molecule microarrays, primary screen, biochemical, small-molecule microarray, 635/667 nm fluorescence (AID 1133); conditions: small-molecule microarray binding, FGF2, fluorescence 635/667; higher = more signal
Sequence of Fibroblast growth factor 2 (Homo sapiens) (P09038 whole entry, looked up): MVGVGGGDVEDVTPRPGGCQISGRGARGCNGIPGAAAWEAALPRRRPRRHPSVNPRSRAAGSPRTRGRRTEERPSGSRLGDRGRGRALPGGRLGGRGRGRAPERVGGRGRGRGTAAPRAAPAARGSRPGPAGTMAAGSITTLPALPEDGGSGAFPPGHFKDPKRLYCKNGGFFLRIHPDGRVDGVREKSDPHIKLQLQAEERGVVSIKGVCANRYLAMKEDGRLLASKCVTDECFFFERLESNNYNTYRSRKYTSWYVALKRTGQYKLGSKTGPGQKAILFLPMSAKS

[7] = mitochondrial membrane potential change in A549 cells, profiling panel, cell-based, JC-1 fluorescence, basal, 24 h, 100 nL (AID 1138); conditions: higher = more signal;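 further: A549 lung adenocarcinoma cells under basal conditions with no added stimulus; test concentration not given here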
[8] = test system: Lefty1; test: Lefty1 binders on small-molecule microarrays, primary screen, biochemical, small-molecule microarray, 635/667 nm fluorescence (AID 1139); conditions: small-molecule microarray binding, fluorescence 635/667; higher = more signal
[9] = test system: wheat germ agglutinin (Triticum aestivum), Alexa647-labelled; test: wheat germ agglutinin binders on compound microarrays, profiling panel, artefact control for SMM control-protein annotation, biochemical, small-molecule microarray, 635/667 nm fluorescence (AID 1140); conditions: WGA-A647 binding, 635 nm fluorescence, higher = more signal;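 further: score merges 667 nm feature emission with signal to noise over triplicate slides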
[10] = biological target: Luciferin 4-monooxygenase (Photinus pyralis) (UniProt P08659); test: firefly luciferase enzyme inhibitors, primary screen, biochemical, luminescence, purified enzyme, 2006 set (AID 1141); conditions: SteadyGlo luminescence, 30 min, higher = more signal, called active from +8 up or from −8 down;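 further: cell-free assay with purified firefly luciferase at 100 ng per well in PBS; test concentration not given here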
Sequence of Luciferin 4-monooxygenase (Photinus pyralis) (P08659 whole entry, looked up): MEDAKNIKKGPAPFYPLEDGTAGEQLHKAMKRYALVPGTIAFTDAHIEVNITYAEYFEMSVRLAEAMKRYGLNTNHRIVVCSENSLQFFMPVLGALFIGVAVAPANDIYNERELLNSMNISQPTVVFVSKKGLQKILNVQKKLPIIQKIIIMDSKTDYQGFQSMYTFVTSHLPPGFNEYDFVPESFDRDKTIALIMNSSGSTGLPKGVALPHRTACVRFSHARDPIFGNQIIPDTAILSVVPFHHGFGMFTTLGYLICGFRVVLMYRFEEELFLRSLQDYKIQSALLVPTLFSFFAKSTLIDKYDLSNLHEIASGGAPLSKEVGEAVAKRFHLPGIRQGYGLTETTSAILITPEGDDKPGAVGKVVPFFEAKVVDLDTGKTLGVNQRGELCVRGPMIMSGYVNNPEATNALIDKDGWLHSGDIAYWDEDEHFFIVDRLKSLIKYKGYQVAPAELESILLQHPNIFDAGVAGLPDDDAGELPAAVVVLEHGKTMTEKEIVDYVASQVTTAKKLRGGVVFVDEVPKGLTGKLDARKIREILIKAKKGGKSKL

[11] = test system: Wnt5a (protein binding on small-molecule microarray); test: Wnt5a binders on small-molecule microarray, primary screen, biophysical, 635/667 nm fluorescence (AID 1142); conditions: 635 nm fluorescence, higher = more signal;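 further: fluorescence read at 667 nm with signal to noise per printed feature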
[12] = cell viability in Huh7 cells, primary screen, cytotoxicity control for HCV replication inhibitor project, CellTiter-Glo luminescence, basal, 48 h (AID 1143); conditions: Huh7 HCV replicon, higher = more signal, called active from +8 up or from −8 down;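 further: Huh7 hepatoma cells carrying a hepatitis C replication reporter with no stimulus; test concentration not given here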
[13] = P. aeruginosa biofilm formation inhibitors, primary screen, PAO1 strain, BacTiter-Glo luminescence, LB-PBS (AID 1144); conditions: 12 h, higher = more signal
[14] = CREB reporter modulators without forskolin, primary screen, cell-based, PC12, CRE-LacZ reporter, unstimulated (AID 1145); conditions: no forskolin, luminescence, 4.5 h, higher = more signal, called active from +8 up or from −8 down
[15] = CREB reporter modulators under forskolin, primary screen, cell-based, PC12, CRE-LacZ reporter, forskolin-stimulated (AID 1146); conditions: luminescence, 4.5 h, higher = more signal, called active from +8 up or from −8 down;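 further: PC12 cells with 6xCRE LacZ reporter stimulated by forskolin 10 µM; beta-galactosidase reporter signal reflecting CREB driven transcription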
[16] = biological target: Streptavidin (Streptomyces avidinii) (UniProt P22629); test: streptavidin binders on small-molecule microarray, primary screen, artefact control for SMM compound annotation, biophysical, 635/667 nm fluorescence (AID 1147); conditions: streptavidin binding, higher = more signal;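 further: signal reflects streptavidin binding to arrayed compounds as a control protein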
Sequence of Streptavidin (Streptomyces avidinii) (P22629 whole entry, looked up): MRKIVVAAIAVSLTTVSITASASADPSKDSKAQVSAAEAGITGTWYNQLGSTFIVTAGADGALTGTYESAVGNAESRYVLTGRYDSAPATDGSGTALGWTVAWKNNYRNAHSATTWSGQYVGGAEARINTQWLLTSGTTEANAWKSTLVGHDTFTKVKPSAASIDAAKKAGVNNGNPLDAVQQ

[17] = small-molecule binders of probe aInhba, primary screen, biochemical, small-molecule microarray, 635/667 nm fluorescence (AID 1148); conditions: higher = more signal;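 further: score merges 667nm spot fluorescence with signal-to-noise for antibody binding to printed compounds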
[18] = biological target: Torsin-1A (Homo sapiens) (UniProt O14656); test: torsin A binders from cell lysate, primary screen, small-molecule microarray, wild-type, 635/667 nm (AID 1149); conditions: COS7 hTOR1A-WT lysate, 635 nm fluorescence, higher = more signal
Sequence of Torsin-1A (Homo sapiens) (O14656 whole entry, looked up): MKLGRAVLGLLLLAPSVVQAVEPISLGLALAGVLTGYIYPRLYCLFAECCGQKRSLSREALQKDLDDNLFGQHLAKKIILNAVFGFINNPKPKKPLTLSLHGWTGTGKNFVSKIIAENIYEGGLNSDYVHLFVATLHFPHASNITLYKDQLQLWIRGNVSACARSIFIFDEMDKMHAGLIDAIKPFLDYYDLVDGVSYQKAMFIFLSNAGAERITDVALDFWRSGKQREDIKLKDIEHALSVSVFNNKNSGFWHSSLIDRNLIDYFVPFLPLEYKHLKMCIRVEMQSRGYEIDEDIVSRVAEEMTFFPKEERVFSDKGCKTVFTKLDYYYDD

[19] = biological target: Torsin-1A (Homo sapiens) (UniProt O14656); test: small-molecule binders of mutant TOR1A in lysate, primary screen, cell lysate, small-molecule microarray, COS7 lysate, 635/667 nm fluorescence (AID 1150); conditions: COS7 hTOR1A mutant lysate, 635 nm fluorescence, higher = more signal;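 further: score pools 667 nm emission and signal to noise measuring lysate protein binding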
[20] = test system: Sonic hedgehog protein (Shh); test: small-molecule binders of Shh protein, primary screen, biochemical, small-molecule microarray, 635/667 nm fluorescence (AID 1151); conditions: small-molecule microarray binding, 635 nm fluorescence; higher = more signal;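 further: Shh protein binding to compounds spotted on small-molecule microarray slides; score combines spot fluorescence intensity with signal-to-noise across triplicate slides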

Compound	composite z-score [1]	composite z-score [2]	composite z-score [3]	composite z-score [4]	composite z-score [5]	composite z-score [6]	z-score [7]	composite z-score [8]	composite z-score [9]	z-score [10]	composite z-score [11]	z-score [12]	z-score [13]	z-score [14]	z-score [15]	composite z-score [16]	composite z-score [17]	composite z-score [18]	composite z-score [19]	composite z-score [20]
C=C(C)[C@@H]1CC=C(C(O)C2C=CC3C(=O)N(c4ccccc4)C(=O)C3N2Nc2ccc([N+](=O)[O-])cc2)CC1 (stereo not given in full)	0.594	1.27	0.0881	0.995	1.15	0.269	-1.55	1.41	0.963	0.158 (inactive)	0.331	-1.14 (inactive)	-1.4 (inactive)	-0.527 (inactive)	-0.605 (inactive)	1.5	0.19	0.875	0.685	1.11
COCCCNC(=O)[C@@]1(Sc2ccc(C)cc2)CC(=O)N(Cc2ccccc2C(F)(F)F)[C@@H]1c1ccc(CO)cc1I	-1.39	-2.04	-0.905	-1.75	-1.59	-1.5	-0.288	-1.78	-1.47	0.166 (inactive)	-0.249	-0.818 (inactive)	0.86 (inactive)	-0.0888 (inactive)	0.421 (inactive)	-0.503	-0.111	-1.5	-0.642	-1.02
CC(C)NC(=O)[C@@H]1c2ccccc2C(=O)N(Cc2ccc(OC(F)(F)F)cc2)[C@H]1c1ccc(CO)cc1	0.7	1.18	0.344	0.529	1.34	1.22	0.107	0.868	0.45	0.441 (inactive)	0.663	-1.54 (inactive)	-0.294 (inactive)	-0.0243 (inactive)	0.442 (inactive)	0.201	0.618	1.12	0.39	1.81
O=C(NCc1ccccc1)[C@@H]1c2ccccc2C(=O)N(Cc2cc(C(F)(F)F)cc(C(F)(F)F)c2)[C@H]1c1ccc(CO)cc1	0.618	1.14	0.576	0.638	1.36	1.06	0.473	0.991	0.452	1.14 (inactive)	0.145	-1.69 (inactive)	-1.69 (inactive)	0.0387 (inactive)	0.119 (inactive)	0.556	-0.0405	-0.137	0.759	1.93
CCCc1cc2c(n1CCc1ccc(Cl)cc1)C(C)C1CN(C(=O)c3ccccc3)C(C)(C(=O)OC)C21 (stereo not given)	1.6	1.22	1.96	1.02	0.114	-1.41	1.25	-0.766	1.34	-0.548 (inactive)	0.689	-3.68 (inactive)	0.188 (inactive)	1.16 (inactive)	4.57 (inactive)	1.93	-0.0736	-0.103	0.947	-0.264
CC1CC/C=C\[C@H]2OC34C=CCN(Cn5nnc6ccccc65)C(=O)[C@H]3N(CCCCCCO)C(=O)[C@@H]4C2C(=O)O1 (stereo not given in full)	0.965	-0.506	-0.121	-0.627	-1.45	-1.09	0.966	-0.654	-0.435	0.152 (inactive)	-0.755	0.835 (inactive)	-1.18 (inactive)	-0.0859 (inactive)	0.19 (inactive)	-0.399	-0.12	-1.51	-1.11	-0.415
COc1ccc([Si](C)(C)[C@H]2[C@H](CC(=O)N3Cc4ccccc4C[C@H]3CO)O[C@@]3(C(=O)N(c4ccccc4)c4ccccc43)[C@@H]2C)cc1	1.27	1.19	0.0758	0.96	1.37	1.64	1.78	1.48	0.771	0.16 (inactive)	0.479	-5.64 (inactive)	0.449 (inactive)	3.6 (inactive)	-1.16 (inactive)	0.968	0.0342	1.57	0.862	2.04
COCCOC(=O)N1C(=O)[C@@]2(c3cc(C#CCNC(N)=O)ccc31)[C@H](C(=O)Nc1nc3ccccc3s1)[C@H]1C(=O)O[C@H](c3ccccc3)[C@H](c3ccccc3)N1[C@@H]2c1ccccc1OCCO	-0.218	0.423	0.553	0.749	1.48	1.61	-1.79	1.39	0.489	-2.69 (inactive)	0.553	-2.11 (inactive)	-0.264 (inactive)	-0.465 (inactive)	-0.154 (inactive)	0.158	0.152	0.508	0.0351	1.82
COc1ccc([Si](C)(C)[C@H]2[C@H](CC(=O)N3Cc4ccccc4C[C@H]3CO)O[C@@]3(C(=O)N(C)c4ccccc43)[C@@H]2C)cc1	1.45	1.19	0.333	0.945	1.52	1.24	0.206	1.58	0.938	-0.243 (inactive)	0.26	-7.33 (inactive)	0.458 (inactive)	5.61 (inactive)	-1.92 (inactive)	0.783	0.0342	1.28	1.91	2.07
CC(C)C(=C=CC[C@H](O)c1ccccc1OCCO)C[C@H](O)c1cc(Cl)cc(Cl)c1O	-0.287	1.15	0.0701	0.866	1.09	0.285	0.686	1.27	1.16	-1.38 (inactive)	0.192	-0.825 (inactive)	-0.328 (inactive)	14.6 (active)	1.59 (inactive)	0.855	0.0966	0.786	1.06	1.85
